From PubChem BioAssay
Most compounds without a hit are left out; they make up all but 0.5% or so of the library.
CCT modulator – changes cytosolic chaperonin activity; purified chaperonin ATPase assay, HTRF ADP detection, 30 min; activity change, % (test concentration not listed), hits read low; actives 0.3% (n = 360,000); in the data active = activity change below about -30%
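First, chaperonin was dispensed at 40 nM or 20 nM final depending on batch activity. Next, compounds were pinned at 76 uM and ATP added at 10 uM. After 30 min at 37 °C, ADP detection reagents ran 30 min at ambient temperature.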
B2AR arrestin – recruits beta-arrestin to the human beta2-adrenergic receptor | Potency, µM (series often up to 46.1 µM), hits mostly activators | AID 492947 | actives 0.02% (n = 330,000) | beta-arrestin recruitment to beta2AR, cell-based reporter | P07550; note: nearly all actives have a fitted effect of over 65% in size
Target sequence (P07550 whole entry, looked up): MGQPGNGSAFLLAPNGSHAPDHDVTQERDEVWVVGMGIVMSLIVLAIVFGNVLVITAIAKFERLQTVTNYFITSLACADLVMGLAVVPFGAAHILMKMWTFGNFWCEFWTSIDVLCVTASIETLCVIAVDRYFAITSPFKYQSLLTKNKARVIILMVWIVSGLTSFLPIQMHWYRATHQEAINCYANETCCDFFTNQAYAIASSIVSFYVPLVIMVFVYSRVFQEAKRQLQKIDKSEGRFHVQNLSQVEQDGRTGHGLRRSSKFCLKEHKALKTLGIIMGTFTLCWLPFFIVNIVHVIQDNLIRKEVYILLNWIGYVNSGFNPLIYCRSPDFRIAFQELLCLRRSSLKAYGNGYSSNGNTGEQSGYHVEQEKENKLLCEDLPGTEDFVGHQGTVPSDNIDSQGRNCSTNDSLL
TSHR antag – human thyrotropin receptor antagonism; AID 504810; activity change, negative = inhibition, % at 11.5 µM; actives 0.2% (n = 330,000); P16473; TSHR-expressing cells, TSH-stimulated cAMP HTRF, 2 h; active compounds read low;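 active = activity change below a set negative limit, meaning inhibition stronger than a set level, cut at about -70% in these data; inconclusive = activity change between two set negative limits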
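Read-out is FRET at 665 nm (cryptate excitation 337 nm) from a cryptate-tagged anti-cAMP antibody, competed by cell cAMP against cAMP-d2. Compounds are tested on freshly harvested TSHR cells challenged with 4nM TSH (EC80) for 2 hours at 37 deg C.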
TCR activator – activators of T cell receptors; primary human leukocytes, anti-CD3, IL-2 HTRF, 48 h; AID 504894; Potency, µM (top dose mostly 9.22 µM), actives largely listed as activators; 330,000 tested, under 10 active
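Readout: HTRF IL-2, Eu-cryptate/d2 antibody pair, 320nm excitation, 665nm emission. Stimulus: a-CD3 beads, no co-stimulation. Cells: primary human leukocytes. Exposure: 48 hr with compound.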
Mm-Cpn inhibitor – inhibitors of Methanococcus maripaludis chaperonin TRiC (MmCpn). AID 504842. actives 0.031% (n = 330,000). purified Mm-Cpn ATPase, ADP Transcreener TR-FRET. Potency, µM (highest dose often 76.9 µM), actives largely listed as inhibitors; note: nearly all actives have a fitted effect of over 80% in size
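Compound-treated chaperonin, 25 nM final, turns over 10 uM ATP at 37°C for 30 min following a 10 min preincubation; ADP generated competes with ADP-d2 for Eu-cryptate antibody, lowering FRET.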
A number is an active result; i = inactive; ? = inconclusive; nt = no result shown. Unless noted, calls come from the whole dose curve; as a rule, active = well fitted curve in the direction sought with a large enough effect; inconclusive = small, poorly fitted or top-dose-only effect, or another doubt; inactive = no such curve, though single readings can be large; an effect the other way counts as inactive or inconclusive.

SMILES	CCT modulator	B2AR arrestin	TSHR antag	TCR activator	Mm-Cpn inhibitor
C/C(=N\NC(=O)c1nnn(-c2nonc2N)c1-c1ccc(Cl)c(Cl)c1)c1ccncc1	i	i	-87	i	i
O=C(Nc1cccnc1)c1cc2c(s1)-c1ccccc1OC2	-71	i	i	i	i
CC(=O)c1cccc(NS(=O)(=O)c2ccc(N/C=C/C(=O)c3ccc(F)cc3)cc2)c1	i	i	-73	i	i
Cc1cc(C)c2sc(N(CCCN(C)C)C(=O)c3ccc(S(=O)(=O)N(C)C4CCCCC4)cc3)nc2c1	i	i	i	i	i
N#CCSC1=Nc2ccccc2C2=NC(CCC(=O)N3CCN(c4ccccc4)CC3)C(=O)N12 (configuration not stated)	i	i	i	i	i
Brc1ccc2[nH]c3c(N4CCc5ccccc5C4)ncnc3c2c1	i	i	-76.7	i	i
CC(=O)Nc1ccc(NC(=O)c2ccccc2Sc2ccc([N+](=O)[O-])cc2Cl)cc1	-34.5	i	i	i	i
Cc1nc(COc2ccc(C(=O)Nc3ccccc3N3CCOCC3)cc2)cs1	i	i	i	i	i
Cc1c(O)ccc(C(=O)CN2CCN(c3ccc(F)cc3)CC2)c1O	i	i	i	i	i
C[C@@H]1CN([C@H](C)CO)C(=O)c2cc(NC(=O)C3CCCCC3)ccc2O[C@@H]1CN(C)Cc1ccncc1	i	i	i	i	i
COc1ccc(S(=O)(=O)NCc2cn3c(C)csc3n2)cc1F	i	i	i	i	i
COc1ccc(NC(=O)CCCC(=O)O)cc1Cl	i	i	i	i	i
COCCNS(=O)(=O)c1ccc(-c2ccc(S(=O)(=O)NCCOC)cc2)cc1	i	i	i	nt	i
CC(=O)Nc1ccc(S(=O)(=O)NCCc2cn3nc(C)c(C)nc3n2)cc1	-79	i	i	i	i
CCC(=O)Nc1ccc(NC(=O)CSc2nnnn2-c2cccnc2)cc1C	i	i	i	i	i
COc1cc(/C=C2\SC(c3ccc(C)cc3)=NC2=O)ccc1O	i	i	i	i	i
CCCCNC(=O)CCCCCNS(=O)(=O)c1ccc(OC)cc1	-41	i	i	nt	i
COCCNS(=O)(=O)c1ccc(-c2ccc(Cl)cc2)cc1	-40.0	i	i	i	i
CC(C)CN1CCNC(=O)C1CC(=O)NCCc1ccc(C(F)(F)F)cc1 (configuration not stated)	i	i	i	i	32µM
COc1cc(/C=N/Nc2nc(N3CCCC3)nc(N3CCCC3)n2)ccc1OCc1ccccc1F	i	i	-70.6	i	i
CCC(C)NC(=O)Cn1c(-c2ccccc2)cc(C(C)=O)c1C (configuration not stated)	i	i	i	i	i
CCOc1ccc(CNC(=O)CCCn2nc(CC)n3c(cc4occc43)c2=O)cc1	i	i	-109.8	i	i
CCC(=O)Nc1ccc(N2CCC(C)CC2)cc1	i	i	i	i	i
COc1ccc(S(=O)(=O)N2CCOC23CCN(C(=O)c2ccc(Cl)cc2Cl)CC3)cc1	i	i	-115.0	i	i
O=C(COc1ccc(F)cc1Cl)N1CCN(C(=O)c2cccs2)CC1	i	i	nt	i	i
SMILES	CCT modulator	B2AR arrestin	TSHR antag	TCR activator	Mm-Cpn inhibitor
COc1ccccc1CNS(=O)(=O)c1cc(-c2cc(C)no2)ccc1C(C)C	i	i	-80	i	i
COc1ccc(C(=O)NC2CC2)cc1OC1CCN(Cc2ccccc2)CC1	i	i	i	i	i
O=C(Nc1ccccc1C(=O)O)c1cc(S(=O)(=O)NCc2ccccc2)ccc1Cl	-60	i	i	i	i
COc1cccc(COC(=O)c2ccc(S(=O)(=O)N3CCC(C)CC3)cc2)c1OC	-61	i	i	nt	i
NC(=O)NC(CC(=O)NCCc1ccccn1)c1ccccc1Cl (configuration not stated)	i	i	i	i	i
CCOc1ccc(NC(=O)CCC(=O)NNC(=O)COc2ccc(C)cc2Br)cc1	-36.4	i	i	i	i
CC1CCC(NC(=O)C2CCN(c3nc4ccccc4s3)CC2)CC1 (configuration not stated)	-36.3	i	i	i	i
Cc1ccc(CS(=O)(=O)c2ncc(Cl)c(C(=O)Nc3nnc(C(C)C)s3)n2)cc1	i	i	?	i	i
CCOc1ccc(OCCC(=O)OCC(=O)Nc2cc(S(=O)(=O)N3CCOCC3)ccc2OC)cc1	i	nt	nt	i	nt
CCCCNC(=O)CCCCCNS(=O)(=O)c1ccc(Br)cc1	i	i	i	i	i
CCOC(=O)c1sc(NC(=S)NC(=O)c2ccc(OC)cc2)nc1C	-52	i	i	nt	i
Cc1ccc(S(=O)(=O)NCCNS(=O)(=O)c2ccc(C)cc2)cc1	i	i	-82.9	i	i
Cc1ccc2nc(-c3ccc(N)cc3)sc2c1	i	i	i	i	i
O=Cc1ccc(O)c2ncccc12	i	6.31µM	i	i	i
O=C(c1ccc(F)cc1)C1CCN(C(=O)Nc2ccc(F)cc2)CC1	-33.9	i	i	i	i
CCCCc1cc(=O)oc2cc(C)cc(OCC(=O)NC(Cc3ccc(Cl)cc3)C(=O)O)c12 (configuration not stated)	-60	i	i	i	i
C/C(=N/NC(=O)c1nnn(-c2nonc2N)c1-c1ccccc1)c1ccncc1	i	i	i	i	i
N#Cc1ccc(CNC(=O)N2CCOCC2)cc1	i	i	i	nt	i
C[C@@H]1CN([C@@H](C)CO)C(=O)c2cc(NC(=O)C3CC3)ccc2O[C@@H]1CN(C)Cc1ccc(Cl)c(Cl)c1	-41	i	i	i	i
COc1ccc(S(=O)(=O)N2CCOC23CCN(C(=O)c2c(F)cccc2Cl)CC3)cc1	i	i	i	i	i
CCOc1ncccc1C(=O)Nc1nnc(C2CC2)s1	-30.5	i	i	i	i
Cc1cc(NC(=O)C(=O)c2cn(C)c3ccccc23)no1	i	i	i	i	i
COc1ccc(-c2cccc(C(=O)Nc3cccc(C(=O)O)c3)c2)cc1	-78.6	i	i	i	i
O=C(NCC1CCCN(Cc2cccc(C(F)(F)F)c2)C1)c1ccc(F)cc1 (configuration not stated)	i	i	i	i	i
CCOC(=O)c1sc(NC(=O)CSc2n[nH]c(-c3ccncc3)n2)c(C#N)c1C	i	i	-75	i	i
SMILES	CCT modulator	B2AR arrestin	TSHR antag	TCR activator	Mm-Cpn inhibitor
COc1ccc(/C=C2\SC(c3ccc(C)cc3)=NC2=O)cc1OC	i	i	i	i	i
Cn1nc(C(F)(F)F)c(-c2ccc(F)cc2)c1NC(=O)Nc1ccc(F)cc1	i	i	i	i	i
CN(Cc1ccccc1C#N)S(=O)(=O)c1cccs1	i	i	i	i	i
CCn1c(C)nc2cc(S(N)(=O)=O)ccc21	i	i	i	i	i
CC(=O)c1c(O)cc(O)cc1CC(=O)O	i	i	i	i	nt
N#Cc1nccnc1S(=O)(=O)c1cccs1	i	i	-87	i	i
COc1ccc(-c2cccc(C(=O)Nc3ccc(C)cc3)c2)cc1	i	i	i	i	i
COc1ccccc1/C=C/CN1CCC(Oc2cc(C(=O)NC3CC3)ccc2OC)CC1	-33.8	i	i	i	i
Cc1cccc(C)c1NC(=O)C(=O)c1cn(C)c2ccccc12	i	i	i	i	56µM
CC(C)(C)c1ccc(NC(=O)c2ccccc2)c([N+](=O)[O-])c1	-41	i	i	i	i
